This is a sample that favours compounds with a hit; in the whole collection about 19% have one here.
TDP1 inh: qHTS Assay for Inhibitors of Tyrosyl-DNA Phosphodiesterase (TDP1). Tyrosyl-DNA phosphodiesterase 1 (Homo sapiens), Q9NUW8. recombinant TDP1, AlphaScreen DNA substrate cleavage. Potency, µM (top dose mostly 130 µM), without a hit: at the top dose activity change, negative = inhibition, most hits filed as inhibitors. 350,000 tested, 0.28% active. AID 485290, 2010; also: potency is read from the fitted curve at half-maximal effect; nearly all actives have a fitted effect of over 40% in size
Target sequence (Q9NUW8 whole entry, looked up): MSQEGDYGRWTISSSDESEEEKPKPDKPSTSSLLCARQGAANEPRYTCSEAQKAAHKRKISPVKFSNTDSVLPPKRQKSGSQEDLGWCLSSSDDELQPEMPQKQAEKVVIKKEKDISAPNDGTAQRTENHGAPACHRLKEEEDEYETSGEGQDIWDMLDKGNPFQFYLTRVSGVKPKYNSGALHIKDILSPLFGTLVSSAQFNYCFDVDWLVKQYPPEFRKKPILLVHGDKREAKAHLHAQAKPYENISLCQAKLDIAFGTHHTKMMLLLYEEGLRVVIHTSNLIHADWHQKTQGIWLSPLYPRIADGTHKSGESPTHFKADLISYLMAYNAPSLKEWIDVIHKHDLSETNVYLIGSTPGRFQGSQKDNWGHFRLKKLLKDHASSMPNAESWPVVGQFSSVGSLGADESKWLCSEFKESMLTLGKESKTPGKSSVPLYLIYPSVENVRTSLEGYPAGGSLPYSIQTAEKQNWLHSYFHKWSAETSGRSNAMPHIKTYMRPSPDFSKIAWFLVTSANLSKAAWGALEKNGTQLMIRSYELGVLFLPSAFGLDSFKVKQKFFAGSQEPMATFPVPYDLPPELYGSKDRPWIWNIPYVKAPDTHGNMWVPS
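Compounds were preincubated with Tdp1 (1 nM final) for 15 min at room temperature before substrate (15 nM final) started a 5 min reaction; beads (10 ug/ml final) were then added for 10 min before AlphaScreen detection.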
Giardia kill: Small Molecules that selectively kill Giardia lamblia: qHTS; Giardia lamblia trophozoite viability; activity change, % at 7.66 µM, hits read low; 340,000 tested, 0.15% active; in the data active = activity change below about -80%; inconclusive = between about -30% and that limit;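 also: parasites exposed to compound for two days anaerobically before the ATP read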
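Killing of trophozoites was scored by loss of ATP luminescence after a 48 hrs anaerobic exposure to compounds at 37 deg C, using 100 cells per well.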
TDP1 cell CPT: qHTS for Inhibitors of human tyrosyl-DNA phosphodiesterase 1 (TDP1): qHTS in cells in presence of CPT; chicken DT40 Tdp1-/-;hTDP1 cells + 20 nM CPT, ATP luminescence, 48 h; 420,000 tested, 12% active; Potency, µM (series often up to 46.2 µM), without a hit: at the highest dose activity change, negative = growth inhibition, hits mostly inhibitors; AID 686979, 2013; also: potency is read from the fitted curve at half-maximal effect; nearly all actives have a fitted effect of over 55% in size
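Chicken DT40 Tdp1-/- cells complemented with human TDP1, 400 cells/well, exposed to compounds plus 20 nM camptothecin for at least 48 h at 37 C; viability read as ATP content by CellTiter-Glo luminescence.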
ELG1 DNA repair: qHTS screen for small molecules that inhibit ELG1-dependent DNA repair in human embryonic kidney (HEK293T) cells expressing luciferase-tagged ELG1; HEK293T ELG1-luciferase reporter, luminescence, 16 h; DNA damage induced by 5-fluorouridine; 330,000 tested, 2.3% active; Potency, µM (top dose mostly 46.1 µM), inactives show top-dose activity change, negative = inhibition, actives largely listed as inhibitors; also: potency is read from the fitted curve at half-maximal effect; nearly all actives have a fitted effect of over 55% in size
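HEK293T cells expressing luciferase-tagged ELG1 (2,000/well) received 5-Fluorouridine plus compound or DMSO for 16 hr at 37 °C. Luciferase was read by ONE-Glo luminescence after 30 min at room temperature.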
IL-1B inflam inh: qHTS for Inhibitors of Inflammasome Signaling: IL-1-beta AlphaLISA Primary Screen | AID 743279, 2014 | THP-1 LPS/ATP IL-1B secretion, AlphaLISA, 16 h; hits give low values | activity change, % at 57.5 µM | 360,000 tested, 4.7% active; in the data active = activity change below about -50%; inconclusive = mostly about -30% to -49%
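Secreted IL-1B measured by AlphaLISA bead assay after 16 h compound exposure of THP-1 cells; compounds (final up to 57.5 uM) added 1 h before LPS (250 ng/mL) and ATP (1.25 mM) stimulation; lower signal means less secretion.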
DT40 TDP1 no CPT: qHTS for Inhibitors of human tyrosyl-DNA phosphodiesterase 1 (TDP1): qHTS in cells in absence of CPT. DT40 Tdp1-/- hTDP1 cells, no CPT, ATP luminescence, 48 h. Potency, µM (doses to about 46.2 µM), for inactives: at the top dose activity change, negative = growth inhibition, usual class: inhibitors. 420,000 tested, 15% active. AID 686978, 2013; also: potency is read from the fitted curve at half-maximal effect; nearly all actives have a fitted effect of over 55% in size
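Growth kinetics read by CellTiter-Glo luminescence after ≥48 hr at 37 °C. Cells: DT40 Tdp1-/- stably carrying human TDP1, 400 per well, compound exposure in the absence of CPT (DMSO vehicle).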
Numbers without * were called inactive. Unless noted, calls follow the shape of the dose curve; as a rule, active = well fitted curve in the direction sought with a large enough effect; inconclusive = small, poorly fitted or top-dose-only effect, or another doubt; inactive = no such curve, though single readings can be large; an effect the other way counts as inactive or inconclusive. % is scaled to controls: 0 for no effect and ±100 for the full control effect.

Results for COc1cccc(NC(=O)Cn2c(=O)ccc3cc(S(=O)(=O)N4CCC(C)CC4)ccc32)c1 ?
TDP1 inh: 5%; TDP1 cell CPT: 18µM*; DT40 TDP1 no CPT: 16µM*

What do the screens show for `CCc1cccc(NC(=O)c2coc(=O)c3ccccc23)c1`?
TDP1 inh: 3%; TDP1 cell CPT: -26%; DT40 TDP1 no CPT: inconclusive

How did Cc1cccc(C)c1NC(=S)N(CCCN1CCCCC1)Cc1ccco1 do in these assays?
TDP1 inh: 3%; Giardia kill: 8; TDP1 cell CPT: 0%; ELG1 DNA repair: 15%; IL-1B inflam inh: -10; DT40 TDP1 no CPT: -3%

Results for CC(=O)Nc1ccccc1OCC(=O)c1cc(C)n(Cc2cccs2)c1C ?
TDP1 inh: 11%; Giardia kill: -11; TDP1 cell CPT: 1.8µM*; ELG1 DNA repair: inconclusive; IL-1B inflam inh: -13; DT40 TDP1 no CPT: 1.5µM*

How did Cc1nc2cc(-c3ccccc3)nn2c(C)c1CCC(=O)N1CCN(c2ccc(F)cc2)CC1 do in these assays?
TDP1 inh: 2%; TDP1 cell CPT: 23µM*; DT40 TDP1 no CPT: 10µM*

What do the screens show for `CCN1C(=O)[C@H]2[C@@H](c3ccc(OC)cc3)N[C@]3(CCCN(Cc4ccc(C(F)(F)F)cc4)C3=O)[C@H]2C1=O`?
TDP1 cell CPT: inconclusive; IL-1B inflam inh: 1; DT40 TDP1 no CPT: 18µM*

Results for Cc1cccc(C)c1OCC(=O)N[C@@H](Cc1ccccc1)[C@@H](O)C[C@H](Cc1ccccc1)NC(=O)[C@H](C(C)C)N1CCCNC1=O ?
TDP1 cell CPT: 7.9µM*; DT40 TDP1 no CPT: 19µM*

What do the screens show for `COc1cccc(/C=C/c2nc(C#N)c(NC3CCCCC3)o2)c1`?
TDP1 inh: 0%; TDP1 cell CPT: inconclusive; DT40 TDP1 no CPT: 4.1µM*

Results for O=C(c1ccc(Cl)c(S(=O)(=O)NCc2ccco2)c1)N1CCN(c2ccc(F)cc2)CC1 ?
TDP1 inh: 6%; Giardia kill: 9; TDP1 cell CPT: 16µM*; ELG1 DNA repair: inconclusive; IL-1B inflam inh: -2; DT40 TDP1 no CPT: 23µM*

How did CC(C)(C)C(=O)O/N=C(\N)c1ccc([N+](=O)[O-])s1 do in these assays?
TDP1 inh: 8%; Giardia kill: -20; TDP1 cell CPT: 6.5µM*; ELG1 DNA repair: inconclusive; IL-1B inflam inh: 0; DT40 TDP1 no CPT: 6.5µM*

Results for CN(C)c1ncc2ncc(=O)n(CCc3ccccc3)c2n1 ?
TDP1 cell CPT: 21µM*; DT40 TDP1 no CPT: 26µM*

How did Cc1nnsc1-c1nc2ccccc2n1C(CCc1ccccc1)c1nc2ccccc2[nH]1 (stereo unspecified) do in these assays?
TDP1 cell CPT: inconclusive; IL-1B inflam inh: -26; DT40 TDP1 no CPT: inconclusive

How did O=C(c1ccc(Br)o1)N1CCN(c2ccccn2)CC1 do in these assays?
TDP1 inh: 0%; Giardia kill: -3; TDP1 cell CPT: -6%; ELG1 DNA repair: 0%; IL-1B inflam inh: 17; DT40 TDP1 no CPT: 1%

What do the screens show for `CC(=O)c1c(C)[nH]c(C(=O)Nc2cccnc2)c1C`?
TDP1 inh: -2%; Giardia kill: 18; TDP1 cell CPT: -2%; ELG1 DNA repair: inconclusive; IL-1B inflam inh: 28; DT40 TDP1 no CPT: -1%

How did COc1ccc(CCNC(=O)c2cc3c(=O)n(C)c4ccccc4c3s2)cc1OC do in these assays?
TDP1 inh: 5%; TDP1 cell CPT: -7%; DT40 TDP1 no CPT: inconclusive

Screening results (PubChem)
